According to the supplement of paper PMC8728848:
About 410 targets per protein were measured; listed, in parts, are those with the strongest signals and a random draw of the rest.

Key:
Experiment in all cases: glycan array binding signal (z-score within array); higher = stronger binding
Conditions in all cases: glycan notation: IUPAC condensed, linker removed
[1] = biological target: Fuc(a1-2)Gal
Procedure, shortened: (§1)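 Negative Z-scores can be read as non-binding. The Z-score is calculated within each array and then averaged across arrays of one protein sequence at different concentrations or buffers and across linkers. Arrays, 3228 in all, were curated from the Consortium for Functional Glycomics database and kept only where the protein sequence was available.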

[2] = biological target: Fuc(a1-2)Gal(b1-3)GalNAc(a1-3)[Fuc(a1-2)]Gal(b1-4)GlcNAc
Procedure, shortened: as §1

[3] = biological target: Fuc(a1-2)Gal(b1-4)GlcNAc6S
Procedure, shortened: as §1

[4] = biological target: Fuc(a1-2)Gal3S(b1-4)GlcNAc
Procedure, shortened: as §1

[5] = biological target: Fuc(a1-2)Gal6S(b1-4)Glc
Procedure, shortened: as §1

[6] = biological target: Fuc(a1-2)[Gal(a1-3)]Gal(b1-3)GlcNAc(b1-2)Man(a1-3)[Fuc(a1-2)[Gal(a1-3)]Gal(b1-3)GlcNAc(b1-2)Man(a1-6)]Man(b1-4)GlcNAc(b1-4)[Fuc(a1-6)]GlcNAc
Procedure, shortened: as §1

[7] = biological target: Fuc(a1-2)[GalNAc(a1-3)]Gal
Procedure, shortened: as §1

[8] = biological target: Fuc(a1-2)[GalNAc(a1-3)]Gal(b1-3)GlcNAc
Procedure, shortened: as §1

[9] = biological target: Fuc(a1-2)[GalNAc(b1-3)]Gal
Procedure, shortened: as §1

[10] = biological target: Gal(a1-3)Gal(b1-3)GlcNAc
Procedure, shortened: as §1

[11] = biological target: Gal(a1-3)Gal(b1-3)GlcNAc(b1-3)GalNAc
Procedure, shortened: as §1

[12] = biological target: Gal(a1-3)Gal(b1-4)GlcNAc(b1-3)GalNAc
Procedure, shortened: as §1

[13] = biological target: Gal(a1-4)Gal(b1-4)GlcNAc(b1-3)Gal(b1-4)Glc
Procedure, shortened: as §1

[14] = biological target: Gal(b1-3)GlcNAc(a1-3)Gal(b1-4)GlcNAc
Procedure, shortened: as §1

[15] = biological target: Gal(b1-3)GlcNAc(b1-2)Man(a1-3)[Gal(b1-3)GlcNAc(b1-2)Man(a1-6)]Man(b1-4)GlcNAc(b1-4)GlcNAc
Procedure, shortened: as §1

[16] = biological target: Gal(b1-3)GlcNAc(b1-2)Man(a1-3)[Gal(b1-3)GlcNAc(b1-2)Man(a1-6)]Man(b1-4)GlcNAc(b1-4)[Fuc(a1-6)]GlcNAc
Procedure, shortened: as §1

[17] = biological target: Gal(b1-3)GlcNAc(b1-2)Man(a1-3)[GlcNAc(b1-4)][Gal(b1-3)GlcNAc(b1-2)Man(a1-6)]Man(b1-4)GlcNAc(b1-4)GlcNAc
Procedure, shortened: as §1

[18] = biological target: Gal(b1-3)GlcNAc(b1-2)[Gal(b1-3)GlcNAc(b1-6)]Man(a1-6)[Gal(b1-3)GlcNAc(b1-2)Man(a1-3)]Man(b1-4)GlcNAc(b1-4)GlcNAc
Procedure, shortened: as §1

[19] = biological target: Gal(b1-3)GlcNAc(b1-6)[Gal(b1-3)]GalNAc
Procedure, shortened: as §1

[20] = biological target: Gal(b1-4)GlcNAc(b1-2)[Gal(b1-4)GlcNAc(b1-4)]Man(a1-3)[Gal(b1-4)GlcNAc(b1-2)Man(a1-6)]Man(b1-4)GlcNAc(b1-4)GlcNAc
Procedure, shortened: as §1

[21] = biological target: Gal(b1-4)GlcNAc(b1-2)[Gal(b1-4)GlcNAc(b1-6)]Man(a1-6)[GlcNAc(b1-4)][Gal(b1-4)GlcNAc(b1-2)Man(a1-3)]Man(b1-4)GlcNAc(b1-4)GlcNAc
Procedure, shortened: as §1

[22] = biological target: Gal(b1-4)GlcNAc(b1-3)Gal(b1-4)GlcNAc
Procedure, shortened: as §1

[23] = biological target: Gal(b1-4)GlcNAc(b1-3)Gal(b1-4)GlcNAc(b1-2)Man(a1-3)[Gal(b1-4)GlcNAc(b1-3)Gal(b1-4)GlcNAc(b1-2)Man(a1-6)]Man(b1-4)GlcNAc(b1-4)GlcNAc
Procedure, shortened: as §1

[24] = biological target: Gal(b1-4)GlcNAc(b1-3)Gal(b1-4)GlcNAc(b1-2)[Gal(b1-4)GlcNAc(b1-3)Gal(b1-4)GlcNAc(b1-6)]Man(a1-6)[Gal(b1-4)GlcNAc(b1-3)Gal(b1-4)GlcNAc(b1-2)Man(a1-3)]Man(b1-4)GlcNAc(b1-4)GlcNAc
Procedure, shortened: as §1

[25] = biological target: Gal(b1-4)GlcNAc(b1-3)Gal(b1-4)GlcNAc(b1-3)Gal(b1-4)GlcNAc(b1-2)Man(a1-3)[Gal(b1-4)GlcNAc(b1-3)Gal(b1-4)GlcNAc(b1-3)Gal(b1-4)GlcNAc(b1-2)Man(a1-6)]Man(b1-4)GlcNAc(b1-4)[Fuc(a1-6)]GlcNAc
Procedure, shortened: as §1

[26] = biological target: Gal3S(b1-3)[Fuc(a1-4)]GlcNAc
Procedure, shortened: as §1

[27] = biological target: Gal3S(b1-4)Glc
Procedure, shortened: as §1

[28] = biological target: GalNAc(b1-4)GlcNAc6S
Procedure, shortened: as §1

[29] = biological target: GlcA3S(b1-3)Gal(b1-4)GlcNAc(b1-3)Gal(b1-4)Glc
Procedure, shortened: as §1

[30] = biological target: GlcNAc(a1-4)Gal(b1-4)GlcNAc(b1-3)Gal(b1-4)GlcNAc(b1-3)Gal(b1-4)GlcNAc
Procedure, shortened: as §1

B1: Si Bti9 1b-HA (Solanum lycopersicum) (protein)
chain: MFESRPRSVLSLGVFVILVYLSSVPLPVNSQCNRGCDLALASFYVWRGSNLTLISEMFSTSIADIVSYNNRDNIPNQDSVIAGTRINIPFRCDCLNDGEVLGHAFPYRVKSGDTYDLVARNYSDLTTAQWMMKFNSYPENNIPNTVNLSVVVNCSCGNSDVSKDFGLFVTYPVRAEDNLTSVASAANVSEDIIRRYNPAAVSILDIGQGIIYIPGRDRNGNFPPLPTSTDGLSGGAKAPLFFNPAFLYKVVELKLAGRSRTSGYPYDVPDYAGYPYDVPDYALEVLFQ
[1]
  glycan array binding signal (z-score): -0.051
[2]
  glycan array binding signal (z-score): 0.182
[3]
  glycan array binding signal (z-score): -0.271
[4]
  glycan array binding signal (z-score): -0.035
[5]
  glycan array binding signal (z-score): -0.028
[6]
  glycan array binding signal (z-score): 2.04
[7]
  glycan array binding signal (z-score): -0.349
[8]
  glycan array binding signal (z-score): -0.146
[9]
  glycan array binding signal (z-score): -0.405
[10]
  glycan array binding signal (z-score): 9.57
[11]
  glycan array binding signal (z-score): 0.207
[12]
  glycan array binding signal (z-score): -0.182
[13]
  glycan array binding signal (z-score): -0.274
[14]
  glycan array binding signal (z-score): -0.16
[15]
  glycan array binding signal (z-score): 3.24
[16]
  glycan array binding signal (z-score): 1.03
[17]
  glycan array binding signal (z-score): 3.72
[18]
  glycan array binding signal (z-score): 2.51
[19]
  glycan array binding signal (z-score): -0.205
[20]
  glycan array binding signal (z-score): -0.324
[21]
  glycan array binding signal (z-score): -0.363
[22]
  glycan array binding signal (z-score): -0.346
[23]
  glycan array binding signal (z-score): 3.44
[24]
  glycan array binding signal (z-score): 2.69
[25]
  glycan array binding signal (z-score): 0.042
[26]
  glycan array binding signal (z-score): -0.237
[27]
  glycan array binding signal (z-score): 2.57
[28]
  glycan array binding signal (z-score): -0.204
[29]
  glycan array binding signal (z-score): -0.157
[30]
  glycan array binding signal (z-score): -0.231
